LMP1 NFkB inh: EBV LMP1-driven NF-kappaB luciferase reporter inhibitors, primary screen, cell-based, luminescence, single point; LMP1-induced NF-kappaB luciferase reporter cells; inhibition, % at 12.5 µM; 350,000 tested, 0.69% active; AID 504558, 2011; in the data active = inhibition above about 41%;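 note: 0% = neutral control wells and 100% = reference inhibitor control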
MITF TRPM1 inh: inhibitors of MITF-dependent TRPM1 promoter reporter, primary screen, cell-based, SK-MEL-5, single point, luciferase; AID 488899, 2010; 330,000 tested, 0.83% active; inhibition, % at 12.5 µM; SK-MEL-5 TRPM1 promoter luciferase, 24 h;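 active = mean inhibition across replicates of 60% or more, whatever share of single replicates reaches that level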
Shn3 3UTR inh: reduction of Shn3 3'UTR firefly luciferase signal, primary screen, Schnurri-3 inhibitor project, cell-based, Clone20 osteoblasts, set 2 | Clone20 osteoblast Shn3 3'UTR firefly luciferase, 24 h | inhibition, % at 12.5 µM | 360,000 tested, 0.52% active;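 active = mean inhibition of at least 75% with every replicate also reaching 75%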;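 note: 0% = median of neutral control wells and 100% = pilot-screen positive control compound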
TWEAK-Fn14 inh: inhibitors of TWEAK-Fn14 signaling, primary screen, luciferase reporter cells, uHTS; 360,000 tested, 2% active; TWEAK-stimulated Fn14 reporter cells, luciferase luminescence, 8 h; inhibition, % at 10 µM; in the data active = inhibition above about 50%
Peg3 prom inh: Peg3 promoter-driven luciferase inhibitors, primary screen, cell-based, HeLa, luciferase luminescence; HeLa PEG-Prom luciferase reporter, overnight; inhibition, % at 20 µM; 360,000 tested, 1.7% active;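 active = inhibition of at least 50% at 20 µM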
TROY signal inh: inhibitors of TROY-driven NF-kB signaling, primary screen, Q293 LMP1-TROYcd cells, NF-kB luciferase, uHTS; inhibition, % at 10 µM; AID 1347056, 2019; Q293 LMP1-TROYcd NF-kB luciferase reporter, 4 h; 360,000 tested, 0.98% active;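 active = compounds whose plate-normalised and pattern-corrected inhibition of the luciferase reporter signal at the single screening dose is 50% or more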
An asterisk follows results filed as active; · = no result given. Most compounds without a hit are left out; they make up all but 4.1% or so of the library.

SMILES	LMP1 NFkB inh	MITF TRPM1 inh	Shn3 3UTR inh	TWEAK-Fn14 inh	Peg3 prom inh	TROY signal inh
Cc1ccccc1Cn1cc(NC(=O)CCCn2nc([N+](=O)[O-])cc2C)cn1	-3	3	5	8	22	-12
Cc1ccc2[nH]c(CNC(=O)C3CCCCC3)cc2c1	-8	20	2	72*	-14	53*
O=C1CC(c2ccc3c(c2)OCO3)Sc2nc3ccccc3n21 (stereo not drawn)	-7	-14	-1	89*	-23	84*
COCCn1c(SCc2ccc(F)cc2)nc2c1c(=O)[nH]c(=O)n2C	13	-8	-6	-17	3	-17
Cc1nc2c(c(=O)c3ccccc3n2C)c(=O)n1C1CCCCCC1	-4	-36	-19	-11	-95	-30
CCn1c2c(c(=N)c3c1CCC3)CCC2	-7	7	14	-2	14	-18
Cc1oc(-c2cc(F)ccc2F)nc1CN1CCCN(C(=O)c2ccco2)CC1	1	17	5	6	9	4
COc1ccc(CC(N)c2csc(Nc3cc(NCCCO)ncn3)n2)cc1 (stereo not drawn)	·	·	0	-3	14	-3
Cc1c(Cl)cccc1NC(=O)COC(=O)Cn1cnc2c1c(=O)n(C)c(=O)n2C	1	1	-28	-9	-2	-10
COc1ccc(Cn2c(SCc3ccc(C)cc3)nc3cc(OC)c(OC)cc3c2=N)cc1Cl	90*	105*	26	-2	99*	27
Nc1c(C(=O)Nc2ccccc2)nnn1-c1ccc2c(c1)OCCO2	3	-25	5	56*	-166	32
O=C(CSc1nc2[nH]ncc2c(=O)n1-c1ccccc1)c1ccc2c(c1)OCCO2	-15	1	17	34	57*	22
COc1ccc(C(=O)NCCn2cc(SCC(=O)NCC3CCCO3)c3ccccc32)cc1 (stereo not drawn)	-6	-3	-21	84*	-46	59*
CCc1ccc(-c2nc(CN3CCC(C(=O)NCCN(CC)c4ccccc4)CC3)c(C)o2)cc1	-64	67*	60	-44	108*	20
CC(C)Cc1nc2oc3c(NCC4CCCO4)ncnc3c2c2c1CCC2 (stereo not drawn)	12	9	13	54*	61*	-2
Cc1nnc(N2CCCC(C(=O)NCc3ccccc3F)C2)c2nn(-c3ccccc3)c(C)c12 (stereo not drawn)	10	32	16	-9	15	25
Cc1nn2c(-c3ccc(S(=O)(=O)N4CCN(C)CC4)o3)nnc2c2ccccc12	-16	7	0	-38	10	-20
Cc1cccc(NC(=O)CNC(=O)Cc2ccc3c(c2)OCCO3)c1C	-1	·	15	-1	-6	9
c1ccc(-c2ccc(-c3cn4c(n3)CCC4)cc2)cc1	-12	7	7	55*	-109	30
NC(Cc1ccc(C(F)(F)F)cc1)c1csc(NC(=O)Nc2ccccc2Oc2ccccc2)n1 (stereo not drawn)	·	·	49	27	98*	7
CCOC(=O)N1CCC2(CC1)NCCc1c2[nH]c2ccccc12	-3	7	-11	2	3	9
Cc1ccc(NC(=O)CCN2CCCCC2)cc1	26	5	25	100*	34	69*
CCN(CC)S(=O)(=O)c1ccc(C)c(NC(=S)N2CCN(Cc3ccc4c(c3)OCO4)CC2)c1	12	20	80	27	13	19
O=C(O)c1cc(N/N=C/c2ccc3c(c2)OCCO3)ccc1Cl	45*	82*	16	-13	-25	11
CCN1CCN(CCCNC(=O)c2ccc3c(c2)NC(=O)c2ccccc2S3)CC1	-2	·	-11	-6	1	-3
SMILES	LMP1 NFkB inh	MITF TRPM1 inh	Shn3 3UTR inh	TWEAK-Fn14 inh	Peg3 prom inh	TROY signal inh
CC(=O)OCn1ncc(N2CCOCC2)c(Br)c1=O	-5	7	-4	0	7	-5
CCOC(=O)c1[nH]c2ccc(F)cc2c1NC(=O)CN1CCN(C/C=C/c2ccccc2)CC1	8	47	30	14	65*	12
CCCC[C@@H]1CNCCN1CC1(c2ccccc2)CC1	-8	-9	-1	6	3	-10
CC(C)(C)OC(=O)N1CCC(NC(=O)c2[nH]cnc2C(=O)Nc2ccccc2)CC1	-1	-2	-9	-2	52*	-11
CN(CC(O)COc1ccccc1F)C1CCCCC1 (stereo not drawn)	-4	-1	11	1	14	-3
Cc1ccc2c(c1)COc1c3ccc(C(=O)NCC4CC4)cc3nn1-2	-24	-75	-98	-9	-245	-50
CCOC(=O)C1CCN(C(=O)/C=C/c2ccc(OC)cc2)CC1	2	-30	-31	-15	-245	-31
Fc1ccc(N=Cc2ccc[nH]2)cc1	8	-2	2	10	5	2
Nc1nonc1-n1nnc(C(=O)N/N=C/c2ccoc2)c1CSc1ccc(Cl)cc1	-4	7	16	-18	25	7
CCn1cc(C(=O)Nc2ncccc2O)c(=O)c2cc(F)c(N3CCN(C(=O)c4ccco4)CC3)cc21	-5	13	27	17	53*	-1
O=C(NCc1ccc2c(c1)OCO2)NC1CCCCC1	-11	-22	-17	-4	-85	-4
COc1ccc(C(=O)c2c3ccc(OC)cc3[n+]([O-])n2Cc2ccc(C(N)=O)cc2)cc1	-33	-50	-44	-24	-232	-17
COc1ccc2nnc(-c3ccc(C(F)(F)F)cc3)n2n1	5	12	-1	61*	25	-12
O=C(N/N=C/c1ccc(O)cc1)c1[nH]c2ccc(Br)cc2c1-c1ccccc1	15	63*	-9	45	32	15
COc1ccc(-c2cc(=O)oc3cc(OC(C)C(=O)NC4CC4)ccc23)cc1 (stereo not drawn)	7	-9	-1	-9	23	-17
CCC(=O)N1CCN(c2ccc(NC(=O)c3ccc([N+](=O)[O-])o3)cc2Cl)CC1	-48	87*	96*	17	114*	-10
O=C(NCCCN1CCOCC1)/C(=C/c1ccc(F)cc1)NC(=O)c1ccccc1	0	1	-6	1	9	-5
O=C(Nc1cc(S(=O)(=O)N2CCCCC2)ccc1O)c1ccccc1NS(=O)(=O)c1ccc(F)cc1	-8	5	17	15	19	43
COC(=O)c1cnn(-c2cc(Oc3cccc(C)c3)ncn2)c1N	-9	-20	-29	91*	-110	·
c1ccc(CN2CCC(Nc3ncnc4sccc34)CC2)cc1	-7	-3	14	-3	-12	0
COc1ccc2cc1Oc1ccc(cc1)C[C@H]1c3c(cc4c(c3Oc3cc5c(cc3OC)CCN(C)[C@@H]5C2)OCO4)CCN1C	-89	63*	-30	-41	87*	-2
